# Rows were chosen to be rich in hits. Some 5.9% of all compounds tested hit in one or more screens of this group.
# VP16 counter: counter-screen for ROR gamma inhibitors: Gal4-VP16 reporter; Drosophila S2 Gal4-VP16 UAS-luciferase, luminescence, 20 h; AID 2546; actives 3.5% (n = 310,000); Potency, µM (top dose mostly 53.6 µM), actives largely listed as inhibitors;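 further: Gal4-VP16 expression switched on by copper sulfate through the metallothionein promoter; nearly all actives have a fitted effect of over 50% in size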
# GLP-1R inv ag: GLP-1 receptor (human) inverse agonism; P43220; HEK293 GLP-1R CRE-luciferase, luminescence, 24 h; GLP-1R form is constitutively active; Potency, µM (series often up to 38.3 µM), usual class: inhibitors; actives 1.6% (n = 410,000); AID 624417; further: nearly all actives have a fitted effect of over 55% in size
# Target sequence (P43220 whole entry, looked up): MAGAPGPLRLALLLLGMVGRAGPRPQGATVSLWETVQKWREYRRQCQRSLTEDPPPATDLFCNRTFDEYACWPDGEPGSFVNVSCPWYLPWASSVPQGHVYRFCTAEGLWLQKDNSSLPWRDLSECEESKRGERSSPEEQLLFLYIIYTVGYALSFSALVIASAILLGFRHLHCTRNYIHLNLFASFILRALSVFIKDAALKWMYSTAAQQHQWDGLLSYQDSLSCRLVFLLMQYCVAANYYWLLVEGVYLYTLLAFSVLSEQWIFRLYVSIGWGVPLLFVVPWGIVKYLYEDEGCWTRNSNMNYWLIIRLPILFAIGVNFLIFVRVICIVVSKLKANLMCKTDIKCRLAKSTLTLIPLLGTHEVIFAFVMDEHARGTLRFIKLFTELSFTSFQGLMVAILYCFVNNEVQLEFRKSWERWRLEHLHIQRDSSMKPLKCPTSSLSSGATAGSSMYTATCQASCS
#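 Cells are plated, allowed 12 hours at 37 deg C, then treated with compounds for 24 hr before luciferase detection reagent is added and luminescence is read after 12 min at room temperature. The HEK293 line carries constitutively active GLP-1R with a cAMP-responsive reporter.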
# GLP1R ag: GLP-1 receptor (human) agonism; Potency, µM (highest dose often 45.6 µM), actives largely listed as activators; HEK293 GLP-1R CRE-luciferase, luminescence, 4-6 h; cells express a hypersensitive GLP-1R form; actives 0.007% (n = 380,000); P43220
# RORg inh: ROR gamma (mouse) transcription inhibition | actives 5.4% (n = 310,000) | Drosophila S2 Gal4-RORgamma UAS-luciferase reporter, 20 h | AID 2551 | P51450 | Potency, µM (top dose mostly 53.6 µM), hits mostly inhibitors; further: nearly all actives have a fitted effect of over 60% in size
#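 Stably transfected Drosophila Schneider cells are the test system, with ROR gamma fused to Gal4 and luciferase under UAS control; luminescence is read after 20 hr of 700 uM copper sulfate induction at ambient temperature.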
# GLP1R cytotox: cytotoxicity in counter-screen for GLP-1R inverse agonists; HEK293 cAMP-luciferase reporter cells, luminescence, 24 h; Potency, µM (series often up to 38.3 µM), most hits filed as inhibitors; actives 0.13% (n = 410,000);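 further: loss of luciferase light is scored as toxicity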
#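 Quantitative HTS format, 1536 wells, 200 cells/uL seeded. Compounds: 23 nL, 24 h, 37 °C. Detection: luciferase reagent, luminescence at 12 min RT; decreased signal taken as cytotoxic.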
# Numbers stand for hits; n = inactive; u = inconclusive; x = not tested or not shown; ! = a repeat was not active; [ ] = another dose, or the depositor's remark. The call rests on the fitted dose curve; in most records, active means well fitted curve in the direction sought with a large enough effect; inconclusive means small, poorly fitted or top-dose-only effect, or another doubt; inactive means no such curve, though single readings can be large; an effect the other way counts as inactive or inconclusive.
SMILES,VP16 counter,GLP-1R inv ag,GLP1R ag,RORg inh,GLP1R cytotox
COc1cccc(NC(=S)N(CCCN2CCCC(C)C2)Cc2cccs2)c1 (configuration not stated),n,n[7.66 µM],n,n,n[7.66 µM]
S=C(N/N=C/c1ccc(Br)cc1)N1CCCCC1,0.89µM,n,n,1.4µM,n
Cc1csc(NC(=O)CSc2nnc(-c3ccccc3)o2)n1,n,n,n,u,u
CCC(Sc1nc2ccccc2c2nc(CCc3c(C)n[nH]c3C)nn12)C(=O)Nc1ccc(OC)cc1 (configuration not stated),x,n,x,x,n
Cc1cc(F)ccc1NC(=O)C(C(C)C)N1Cc2ccccc2C1=O (configuration not stated),x,n,x,x,n
Cc1ccc(S(=O)(=O)N2CCOCC2)cc1C(=O)N1CC(C)CC(C)C1 (configuration not stated),x,n,n,x,n
CO[C@H]1COC(=O)C/C=C\[C@@H](C)[C@H](OC)COC(=O)[C@H]2CCCN2C(=O)C/C=C\[C@@H]1C,n[10 µM],x,x,n[10 µM],x
Cc1ccc(-c2nnc(Nc3ccccc3)c3ccccc23)cc1S(=O)(=O)NCC1CCCO1 (configuration not stated),u,n,n,n,n
Cc1cc(Nc2cccc(C)c2C)n2cnnc2n1,x,n,x,x,n
Cc1cc(/C=C\c2ccc3cc(N(C)C)ccc3[n+]2C)c(C)n1-c1ccccc1,2.8µM,2µM,n,n[2.98 µM],u
CCCc1sc(N/N=C/c2ccccn2)nc1-c1ccc(F)cc1,0.316µM,u,n,0.282µM,u
CNC(=O)/C(C#N)=C/c1ccc(-c2ccccc2[N+](=O)[O-])o1,n,n,n,n,n
COc1ccc(-c2csc(NC(=S)NC(=O)c3ccco3)n2)cc1,n,n,n,7.1µM,n
CCn1c(CSc2nc3ccccc3[nH]2)n[nH]c1=S,n,n,n,u,n
CC(=O)c1ccc(NC(=S)NC(C)c2ccc(Cl)cc2Cl)cc1 (configuration not stated),n,n[0.307 µM],n,11.2µM,n[0.307 µM]
O=C(Nc1nc2c(cc3c4c(cccc42)CC3)s1)c1ccccc1Cl,n,n,n,5µM,n
O=C(NCc1ccccn1)c1nc(-c2ccc(C(F)(F)F)cc2)no1,n,n,n,n,n
COC(=O)c1ccc(NC(=S)NCC2CC2)cc1,u,n,n,11µM,n
COc1ccc2c(C)c(CCC(=O)NCCc3ccc(Cl)cc3)c(=O)oc2c1,x,u,x,x,n
CCOc1ccccc1NC(=O)Cn1c(=O)n(CCCC(=O)NCCc2ccc(C)cc2)c(=O)c2ccccc21,x,n,n,x,n
CC(=O)OCOC(=O)CNc1ccccc1OCCOc1ccccc1NCC(=O)OCOC(C)=O,n,x,x,u,x
Cc1cnc(CNc2ccnc(-c3cccc(C#N)c3)n2)cn1,n,x,x,n,x
Oc1ccc(/C=C\c2cc(O)cc(O)c2)cc1,13µM,x,n,3.5µM!,x
CCOC(=O)N1CCN(C(=O)c2ccccc2CCc2ccccc2)CC1,n,8.9µM,n,n,n
COc1ccc(Cl)cc1C(=O)NNC(=S)NC(=O)c1ccc(F)c(F)c1,11µM,n,n,7.1µM,n
SMILES,VP16 counter,GLP-1R inv ag,GLP1R ag,RORg inh,GLP1R cytotox
COc1cc(C)ccc1OCc1cc(C(=O)NC(c2ccccn2)C(F)(F)F)no1 (configuration not stated),x,13µM,n,x,n
N#CCC(=O)Nc1ncc(Cc2ccccc2Cl)s1,u,n,n,12.6µM,n
CC(=O)c1ccc(OCC(=O)c2cc(C)n(-c3ccc4c(c3)OCO4)c2C)cc1,10µM,u,n,u,n
CCCCC(=O)Nc1ccc(Cl)cn1,n,n,n,n,n
Cc1cccc2nc(-c3cccnc3)c(Nc3ccc(C(C)C)cc3)n12,x,10µM,x,x,n
CCCn1c(-c2ccc(F)cc2)nc2c(N3CCN(CCn4ccnc4)CC3)nc(C)nc21,n,x,x,n,x
O=C(NCc1ccccc1)C1CCN(S(=O)(=O)Cc2ccccc2)CC1,x,n,x,x,n
Cc1[nH]n2c(=O)cc(-c3ccc(Cl)cc3)nc2c1-c1ccccc1,x,2.8µM,n,x,n
CC1(C)CC(=O)C(C=Nc2cc(C(=O)c3ccccc3)ccc2N)=C(O)C1,u,u,n,7.9µM,n
Clc1ccc(C(c2ccccc2)N2CCN(c3ccccn3)CC2)cc1 (configuration not stated),n,u,n,n,n
CC(=O)Nc1nonc1-c1nc2ccccc2n1CCC(C)C,n,u,n,13µM,n
CCN(CC)CC#CCOC(c1ccccc1)c1ccccc1,n,5.62µM,n,n,n
Cc1sc2ncnc(Sc3nnnn3-c3ccc(Cl)cc3)c2c1C,7.1µM,u,n,4µM,n
COCCN(C(=S)Nc1cccc(C)c1)C(C)c1cccnc1 (configuration not stated),n,n,n,11.2µM,n
O=C(Nc1nnc(-c2ccccc2)o1)C1CCCCC1,7.9µM,n,n,3.5µM,n
CC(C)OC(=O)c1cn(Cc2c(F)cccc2F)c2sc(-c3ccc(NC(=O)C(C)C)cc3)c(CN(C)Cc3ccccc3)c2c1=O,n,x,x,n,x
CC(C)CNC(=S)NC(=O)c1ccc(F)cc1,u,u,n,7.94µM,u
Cc1nc(N)sc1-c1csc(Nc2ncccn2)n1,u,n,n,6.3µM,n
CC1(C(=O)NCc2ccccc2)Cc2c(-c3ccc4c(c3)OCO4)ccnc2O1 (configuration not stated),x,2.8µM,n,x,n
O=C(N/N=C/c1ccc2c(c1)OCO2)c1ccc2c(c1)OCCO2,u,n,n,n,u
COc1cc(NC(=O)CCc2c(C)nc3c(c(C)nn3-c3ccccc3)c2C)cc(OC)c1OC,x,n,n,x,n
CC(=O)C1=C(C)NC(SCC(=O)c2ccc(C)cc2)=C(C#N)C1c1ccco1 (configuration not stated),2.82µM,x,x,u,x
CCOc1ccccc1CNC(=O)C1CCN(c2nnc(C)c3c(C)n(-c4ccc(C)cc4)nc23)CC1,18µM,n,n,13µM,n
Cc1cc(Nc2ccccc2)n(-c2ccccc2)n1,n,n,n,n,n
CCn1c(CNc2nc(-c3ccccc3)cs2)nnc1SCC(=O)NCc1ccccc1,n,11.2µM,n,n,n
SMILES,VP16 counter,GLP-1R inv ag,GLP1R ag,RORg inh,GLP1R cytotox
CC(C)COc1ccc(C(=O)Nc2ncn[nH]2)cc1,3.5µM,n,n,2.8µM,n
CCCCC(CC)C/C=C1\CC(C(=O)OCC)Oc2ccccc21 (configuration not stated) (tested in a mixture with another compound),n,x,x,1.58µM,x
COc1ccc(C(=O)/C=C2/C(=O)Nc3ccccc32)c(OC)c1,u,u,n,u,10µM
O=C1N/C(=C\c2ccc(O)cc2)C(=O)c2ccccc21,10µM,n,n,u,n
C=CCOC(=O)C(C(C)=O)C(NC(=O)OC)c1cccc(C(F)(F)F)c1 (configuration not stated),n[10 µM],x,x,n[10 µM],x
Nc1ccccc1C(=O)NNC(=O)C(=O)/C=C(\O)c1ccccc1,u,n,n,11.2µM,n
S=C(c1cn(Cc2ccc(Br)cc2)c2ccccc12)N1CCOCC1,u,u,n,14µM,n
Oc1c(N=Nc2ccccn2)ccc2ccccc12,n,u,n,0.11µM,5µM
O=S(=O)(c1ccccc1)N1CCC2(CCN(c3cccc(-c4ccccc4)c3)CC2)CC1,n,x,x,n,x
O=C1OCCN1C(=O)[C@H]1[C@H](c2ccc([N+](=O)[O-])cc2)C(c2ccccc2)=NN1c1ccc(Br)cc1,n,3.5µM,n,n,n
CCCCC(=O)Nc1nnnn1CCC,u,n,n,14.1µM,n

# High-throughput results (PubChem)
